11 compounds from ChEMBL document CHEMBL3988442, “University of Dundee, Small-Polar-MMV Screening Library” (2021) can be followed below.

SMILES strings stand for the structures. For some of these results: Potency and affinity values are given separately.

Common to all, as to set-up: scale not given: direction of the effect not stated beside the values
The target in assay [1] is Protein translocase subunit SecA (Escherichia coli (strain K12)) (UniProt P10408). As to the kind of experiment: Assay to Identify E. coli SecA ATPase Inhibitors. The assay is classed as functional. Conditions: 30 µM.
Sequence of Protein translocase subunit SecA (Escherichia coli (strain K12)) (P10408 whole entry): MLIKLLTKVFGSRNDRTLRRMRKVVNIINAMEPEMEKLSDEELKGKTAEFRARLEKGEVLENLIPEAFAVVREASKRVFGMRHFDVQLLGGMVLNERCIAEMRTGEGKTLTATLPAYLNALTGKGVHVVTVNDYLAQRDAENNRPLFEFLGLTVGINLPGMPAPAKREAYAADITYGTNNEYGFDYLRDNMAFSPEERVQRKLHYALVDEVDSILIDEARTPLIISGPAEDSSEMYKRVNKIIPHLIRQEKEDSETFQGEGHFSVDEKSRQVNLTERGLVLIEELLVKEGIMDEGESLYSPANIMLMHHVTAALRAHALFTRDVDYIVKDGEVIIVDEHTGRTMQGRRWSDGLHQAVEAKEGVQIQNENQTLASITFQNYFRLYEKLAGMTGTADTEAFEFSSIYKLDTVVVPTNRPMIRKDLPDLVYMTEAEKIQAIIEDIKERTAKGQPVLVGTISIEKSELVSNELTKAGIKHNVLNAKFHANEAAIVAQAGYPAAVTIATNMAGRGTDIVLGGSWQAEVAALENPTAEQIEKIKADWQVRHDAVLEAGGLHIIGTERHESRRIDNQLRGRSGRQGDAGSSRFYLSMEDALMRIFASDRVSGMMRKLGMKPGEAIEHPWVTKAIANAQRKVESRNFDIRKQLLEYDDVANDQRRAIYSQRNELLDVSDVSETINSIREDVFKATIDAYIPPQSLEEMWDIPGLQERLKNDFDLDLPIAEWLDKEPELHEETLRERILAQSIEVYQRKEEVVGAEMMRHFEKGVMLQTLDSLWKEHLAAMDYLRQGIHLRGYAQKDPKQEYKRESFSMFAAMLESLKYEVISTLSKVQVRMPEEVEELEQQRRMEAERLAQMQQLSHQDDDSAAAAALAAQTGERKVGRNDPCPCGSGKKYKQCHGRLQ
The target of assay [2] is T1, Ubiquitin-activating enzyme e1, putative (Leishmania donovani (strain BPK282A1)) (UniProt E9BSI1).
T1 sequence (whole entry): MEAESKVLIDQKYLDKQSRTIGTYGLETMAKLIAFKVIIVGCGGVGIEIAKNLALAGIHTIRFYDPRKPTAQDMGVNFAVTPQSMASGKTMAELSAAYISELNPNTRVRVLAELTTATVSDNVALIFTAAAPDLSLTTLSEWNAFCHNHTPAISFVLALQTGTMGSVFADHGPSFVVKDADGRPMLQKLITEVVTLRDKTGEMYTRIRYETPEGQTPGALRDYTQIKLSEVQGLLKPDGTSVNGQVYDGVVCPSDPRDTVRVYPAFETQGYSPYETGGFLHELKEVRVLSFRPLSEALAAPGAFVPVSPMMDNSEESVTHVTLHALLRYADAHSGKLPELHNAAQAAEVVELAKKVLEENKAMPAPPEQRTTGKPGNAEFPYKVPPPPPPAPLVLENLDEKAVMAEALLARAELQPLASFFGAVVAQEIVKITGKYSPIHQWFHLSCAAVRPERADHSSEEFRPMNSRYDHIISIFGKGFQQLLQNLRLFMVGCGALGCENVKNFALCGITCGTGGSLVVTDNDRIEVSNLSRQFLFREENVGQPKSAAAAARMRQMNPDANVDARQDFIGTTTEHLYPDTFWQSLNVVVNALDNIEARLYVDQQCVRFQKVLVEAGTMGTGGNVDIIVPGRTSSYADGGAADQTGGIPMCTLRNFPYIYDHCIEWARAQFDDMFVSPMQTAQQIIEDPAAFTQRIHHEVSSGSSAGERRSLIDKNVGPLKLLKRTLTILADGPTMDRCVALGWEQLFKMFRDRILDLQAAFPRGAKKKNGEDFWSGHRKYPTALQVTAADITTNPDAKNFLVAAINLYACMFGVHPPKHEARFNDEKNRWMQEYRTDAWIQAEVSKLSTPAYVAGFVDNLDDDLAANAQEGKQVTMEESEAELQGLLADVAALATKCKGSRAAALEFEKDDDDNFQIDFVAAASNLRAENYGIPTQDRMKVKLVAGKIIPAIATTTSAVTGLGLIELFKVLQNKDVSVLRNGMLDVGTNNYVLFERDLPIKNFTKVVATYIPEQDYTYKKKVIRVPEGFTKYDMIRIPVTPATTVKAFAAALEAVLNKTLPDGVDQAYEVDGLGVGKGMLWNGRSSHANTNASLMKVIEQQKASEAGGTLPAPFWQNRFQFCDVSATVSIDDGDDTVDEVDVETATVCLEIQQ
As to the kind of experiment: Leishmania donovani Ubiquitin Activating Enzyme (LdE1). Conditions: 30 µM. The assay is classed as functional.

The target of assay [3] is AMP-activated protein kinase, AMPK (Homo sapiens) (UniProt P54646+O43741+P54619+Q9UGJ0+Q9Y478+Q13131+Q9UGI9). Kind of assay: AMP-dependent Kinase enzyme assay. An in vitro enzyme assay that detects ADP turnover that is directly proportional to AMPK activity. This uses naive AMPK that is activated during the assay with MK-8722. The assay is classed as functional. Conditions: 30 µM.

In assay [4] the target is Sialic acid-binding Ig-like lectin 9 (Homo sapiens) (UniProt Q9Y336). Kind of assay: Hs-Siglec9 ALPHAscreen SOP 20170721. Conditions: 10 µM. On the technique in general: In Alpha technology, singlet oxygen from a donor bead excites a nearby acceptor bead.
Sequence of Sialic acid-binding Ig-like lectin 9 (Homo sapiens) (Q9Y336 whole entry): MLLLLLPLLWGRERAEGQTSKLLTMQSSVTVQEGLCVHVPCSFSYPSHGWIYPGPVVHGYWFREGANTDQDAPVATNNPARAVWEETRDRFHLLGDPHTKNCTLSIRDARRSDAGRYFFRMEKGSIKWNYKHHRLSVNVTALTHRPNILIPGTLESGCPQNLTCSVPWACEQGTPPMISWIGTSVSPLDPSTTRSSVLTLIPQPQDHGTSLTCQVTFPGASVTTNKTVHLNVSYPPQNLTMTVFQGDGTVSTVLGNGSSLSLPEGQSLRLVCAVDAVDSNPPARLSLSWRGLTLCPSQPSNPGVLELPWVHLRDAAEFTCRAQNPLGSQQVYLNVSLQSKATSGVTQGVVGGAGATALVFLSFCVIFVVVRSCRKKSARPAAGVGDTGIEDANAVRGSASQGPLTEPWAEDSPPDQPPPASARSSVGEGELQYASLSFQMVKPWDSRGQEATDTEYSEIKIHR
Another assay deals with Trypanosoma cruzi. Kind of assay: Trypanosoma cruzi phosphomannomutase and mannose-1-phosphate guanylyltransferase assay. The assay is classed as functional. Conditions: 10 µM.
The target in assay [5] is T2, Arginase-2, mitochondrial (Homo sapiens) (UniProt P78540).
T2 sequence (whole entry): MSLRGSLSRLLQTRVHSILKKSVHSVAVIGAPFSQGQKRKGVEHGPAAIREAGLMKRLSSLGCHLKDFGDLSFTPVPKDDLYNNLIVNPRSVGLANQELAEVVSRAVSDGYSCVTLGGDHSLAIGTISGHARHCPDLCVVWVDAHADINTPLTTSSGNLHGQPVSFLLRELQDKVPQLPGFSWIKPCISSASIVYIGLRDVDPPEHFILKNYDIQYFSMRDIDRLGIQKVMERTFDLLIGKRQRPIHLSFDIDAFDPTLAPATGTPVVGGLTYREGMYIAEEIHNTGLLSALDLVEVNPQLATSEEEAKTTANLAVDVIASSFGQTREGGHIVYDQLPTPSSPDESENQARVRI
Kind of assay: in vitro enzyme assay to detect the production of urea directly proportional to the activity of Arginase II. Also: in the data most compounds retested in dose-response had high values. The assay is classed as functional. Conditions: 33.3 µM.

The target of assay [6] is T3, Proteasome subunit beta (Trypanosoma cruzi) (UniProt O96673).
T3 sequence (whole entry): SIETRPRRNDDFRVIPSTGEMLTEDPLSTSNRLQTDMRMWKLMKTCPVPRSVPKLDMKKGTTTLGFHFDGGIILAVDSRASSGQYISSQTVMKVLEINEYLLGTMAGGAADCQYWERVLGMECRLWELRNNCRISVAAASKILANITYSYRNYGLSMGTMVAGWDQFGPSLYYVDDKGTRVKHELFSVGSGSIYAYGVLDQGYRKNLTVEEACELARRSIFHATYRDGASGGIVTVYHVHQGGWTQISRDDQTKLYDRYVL
Kind of assay: Trypanosoma cruzi proteasome chymotrypsin-like activity (TcProtChymo) assay. Also: in the data most compounds retested in dose-response had high values. The assay is classed as functional. Conditions: 9.37 µM.

The next assay is filed under the species Homo sapiens. As to the kind of experiment: To identify inhibition of the IFN signalling (Jak-Stat) pathway via expression of an eGFP reporter gene under the control of an IFN-stimulated response element (ISRE) containing MxA promoter. The assay is classed as functional. Conditions: 30 µM.
Assay [7] has as its target T4, Tyrosyl-tRNA synthetase, putative (Trypanosoma cruzi (strain CL Brener)) (UniProt Q4DSP6).
T4 sequence (whole entry): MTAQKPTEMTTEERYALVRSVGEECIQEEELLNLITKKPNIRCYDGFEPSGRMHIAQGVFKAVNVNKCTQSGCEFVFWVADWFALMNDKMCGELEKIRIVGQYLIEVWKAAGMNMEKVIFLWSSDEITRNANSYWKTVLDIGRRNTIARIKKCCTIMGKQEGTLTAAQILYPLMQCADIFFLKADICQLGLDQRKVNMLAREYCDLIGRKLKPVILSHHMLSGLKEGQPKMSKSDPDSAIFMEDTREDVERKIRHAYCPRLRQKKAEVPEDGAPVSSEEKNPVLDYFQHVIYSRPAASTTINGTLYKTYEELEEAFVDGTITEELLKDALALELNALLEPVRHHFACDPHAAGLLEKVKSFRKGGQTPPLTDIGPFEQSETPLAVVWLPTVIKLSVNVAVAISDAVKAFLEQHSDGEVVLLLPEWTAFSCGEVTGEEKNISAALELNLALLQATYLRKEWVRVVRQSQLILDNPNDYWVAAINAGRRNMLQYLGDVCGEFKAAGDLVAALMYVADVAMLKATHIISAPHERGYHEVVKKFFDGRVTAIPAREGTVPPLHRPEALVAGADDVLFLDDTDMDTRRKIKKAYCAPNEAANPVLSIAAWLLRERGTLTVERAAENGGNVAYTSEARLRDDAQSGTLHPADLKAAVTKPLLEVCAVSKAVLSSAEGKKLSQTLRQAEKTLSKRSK
Kind of assay: Trypanosoma cruzi tyrosyl tRNA synthetase (TcYRS) _High Tyrosine SOP. Also: in the data most compounds retested in dose-response had high values. The assay is classed as functional. Conditions: 30 µM.

The target of assay [8] is T4, Tyrosyl-tRNA synthetase, putative (Trypanosoma cruzi (strain CL Brener)). As to the kind of experiment: Trypanosoma cruzi tyrosyl tRNA synthetase (TcYRS) SOP. The assay is classed as functional. Conditions: 30 µM.
Assay [9] addresses Chromo domain-containing protein 1 (Saccharomyces cerevisiae (strain ATCC 204508 / S288c) (Baker's yeast)) (UniProt P32657). Kind of assay: ScCHD-1 Enzyme Inhibition Assay. Also: in the data most compounds retested in dose-response had high values. Conditions: 30 µM. The assay is classed as functional.

Sequence of Chromo domain-containing protein 1 (Saccharomyces cerevisiae (strain ATCC 204508 / S288c) (Baker's yeast)) (P32657 whole entry, the tested form may be a part): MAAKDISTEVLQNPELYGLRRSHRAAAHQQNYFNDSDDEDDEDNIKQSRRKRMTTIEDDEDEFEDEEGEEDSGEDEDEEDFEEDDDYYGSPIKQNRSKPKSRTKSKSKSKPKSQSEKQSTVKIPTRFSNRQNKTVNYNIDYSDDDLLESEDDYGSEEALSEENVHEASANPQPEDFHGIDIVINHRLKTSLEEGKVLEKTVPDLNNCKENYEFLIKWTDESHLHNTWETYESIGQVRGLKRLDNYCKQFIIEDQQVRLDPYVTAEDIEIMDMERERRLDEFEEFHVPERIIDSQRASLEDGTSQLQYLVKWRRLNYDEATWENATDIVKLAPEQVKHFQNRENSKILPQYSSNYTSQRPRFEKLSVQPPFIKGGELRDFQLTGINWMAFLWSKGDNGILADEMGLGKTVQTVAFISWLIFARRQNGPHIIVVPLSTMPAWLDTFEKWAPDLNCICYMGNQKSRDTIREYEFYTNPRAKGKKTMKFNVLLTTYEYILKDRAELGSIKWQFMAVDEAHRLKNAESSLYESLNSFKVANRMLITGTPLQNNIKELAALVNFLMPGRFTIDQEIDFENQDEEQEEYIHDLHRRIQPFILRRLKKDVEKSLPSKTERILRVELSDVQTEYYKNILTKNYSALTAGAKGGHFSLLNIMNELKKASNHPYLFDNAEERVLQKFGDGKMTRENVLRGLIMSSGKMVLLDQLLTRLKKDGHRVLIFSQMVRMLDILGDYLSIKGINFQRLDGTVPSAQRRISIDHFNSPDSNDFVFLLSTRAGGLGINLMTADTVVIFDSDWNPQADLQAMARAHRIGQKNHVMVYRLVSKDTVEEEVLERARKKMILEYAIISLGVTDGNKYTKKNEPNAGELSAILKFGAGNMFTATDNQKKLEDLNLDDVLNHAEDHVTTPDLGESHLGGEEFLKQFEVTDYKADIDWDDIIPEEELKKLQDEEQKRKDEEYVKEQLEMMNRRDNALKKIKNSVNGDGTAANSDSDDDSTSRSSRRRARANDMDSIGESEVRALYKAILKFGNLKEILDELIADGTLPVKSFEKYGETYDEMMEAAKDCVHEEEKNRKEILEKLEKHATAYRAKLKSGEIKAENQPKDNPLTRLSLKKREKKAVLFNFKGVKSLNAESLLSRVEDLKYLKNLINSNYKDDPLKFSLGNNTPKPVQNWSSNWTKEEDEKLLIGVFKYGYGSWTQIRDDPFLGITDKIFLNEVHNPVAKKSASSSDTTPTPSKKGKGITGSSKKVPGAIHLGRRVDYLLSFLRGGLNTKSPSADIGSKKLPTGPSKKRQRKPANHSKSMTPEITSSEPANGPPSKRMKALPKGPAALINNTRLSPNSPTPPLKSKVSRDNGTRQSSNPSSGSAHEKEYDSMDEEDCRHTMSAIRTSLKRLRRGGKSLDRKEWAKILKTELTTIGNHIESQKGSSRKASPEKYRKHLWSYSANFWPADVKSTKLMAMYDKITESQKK

Consider `Cc1ccoc1-c1nnc(CNCCn2cccn2)o1`, for which the Percent Effect was -0.597% in assay [1]; 22.8% in [2]; -3.87% in assay [3]; -12.1% in assay [4]; 3.12% with Trypanosoma cruzi; 1.52% in [5]. Further, the Percent Effect in [6] is 7.29%; in the assay listed under Homo sapiens, 23.9%; in [7] it was 7.39%; in [8], 24.1%; in assay [9] it was -15.5%.
Regarding `COc1cc(CC(O)CO)c(OC)c2c1OCO2` (stereo unspecified), the Percent Effect in assay [1] was -6.55%; in [2], 14.7%; in [3], -12.3%; in assay [4], 4.03%; in the assay on Trypanosoma cruzi, 6.29%; in assay [5], -12.5%. Besides, the Percent Effect is 9.8% in assay [6]; 5.7% in the assay listed under Homo sapiens; 8.47% in assay [7]; 15.4% in [8]; -21.2% in [9].
Take `CC(=O)N1CCCC1c1nnc2n1CCCCC2` (stereo unspecified): the Percent Effect in assay [1] is -8.8%; in assay [2], -32.4%; in [3], 1.68%; in assay [4], -1.76%; with Trypanosoma cruzi, -0.195%; in assay [5], 5.42%. Also, the Percent Effect in assay [6] is 6.85%; in the assay listed under Homo sapiens it was 5.46%; in assay [7] it was 7.92%; in [8], 13.4%; in [9] it was -5.77%.
As for `CC1CCCCN1c1nc2c(c(=O)[nH]1)CCN(Cc1cccnc1)C2` (stereo unspecified), the Percent Effect is -3.13% in assay [1]; 12.2% in assay [2]; 6.19% in assay [3]; 3.8% in assay [4]; 0.79% in the assay with Trypanosoma cruzi; 2.09% in [5]. Besides, the Percent Effect in assay [6] is 9.36%; in the assay listed under Homo sapiens, 2.99%; in assay [7], 3.23%; in assay [8] it was 14.3%; in assay [9] it was -18.2%.
For the compound `O=C(c1cnccn1)N1CCN(Cc2csc(-c3ccccc3)n2)CC1`, the Percent Effect in [1] is -3.77%; in [2], -2.7%; in assay [3], 9.72%; in [4] it was -0.413%; with Trypanosoma cruzi it was -6.04%; in [5] it was 0.185%. The Percent Effect in [6] was 0.898%; in the assay listed under Homo sapiens, 19.6%; in assay [7], -4.95%; in [8] it was -1.22%; in [9], 7.87%.
Consider `CCOc1ccc(CN(C)C(=O)NC(C)c2nncn2C)cc1` (stereo unspecified), for which the Percent Effect in assay [1] was 1.14%; in assay [2], 15.3%; in [3], -8.94%; in [4], 7%; in the assay on Trypanosoma cruzi, 0.0972%; in [5], 4.42%. The Percent Effect in assay [6] is 18.4%; in the assay listed under Homo sapiens, 11.4%; in [7] it was 7.37%; in assay [8] it was 5.13%; in assay [9], -0.989%.
Turning to `Cn1nc(C2CCN(C(=O)Cc3cccc(F)c3)CC2)c2cccnc21`, the Percent Effect in assay [1] is -2.77%; in [2], -6.76%; in assay [3], 12.2%; in assay [4] it was 3.61%; in the assay with Trypanosoma cruzi, 4.35%; in assay [5], -0.232%. The Percent Effect was 6.71% in assay [6]; 14.9% in the assay listed under Homo sapiens; 1.07% in assay [7]; 6.49% in assay [8]; -3.75% in assay [9].
In the case of `Cc1cnn(CC2CCCCN2Cc2noc(C3CC3)n2)c1` (stereo unspecified), the Percent Effect in assay [1] was -2.92%; in assay [2] it was 5.26%; in [3] it was 2.62%; in assay [4], 2.92%; in the assay with Trypanosoma cruzi it was 0%; in assay [5] it was 1.53%. Further, the Percent Effect in [6] was 9.86%; in the assay listed under Homo sapiens it was 14.8%; in assay [7], 7.35%; in [8], 9.76%; in [9], -5.92%.
As for `Cc1cccc(NC(=O)Cn2ncc(SCC(N)=O)c(Cl)c2=O)c1C`, the Percent Effect in [1] was -3.9%; in assay [2], 5.48%; in [3] it was 4.95%; in assay [4] it was -15.5%; in the assay with Trypanosoma cruzi, -4.31%; in assay [5] it was 3.18%. Further, the Percent Effect in [6] is 22.5%; in the assay filed under Homo sapiens, 17.6%; in assay [7], 5.38%; in assay [8], 5%; in [9], 79.5%.
In the case of `COC(=O)C(C)(C)NC(=O)C1CC(=O)N(C)C1` (stereo unspecified), the Percent Effect was -1.38% in [1]; -2.74% in [2]; -4.39% in [3]; 9.64% in assay [4]; 2.78% in the assay with Trypanosoma cruzi; -0.798% in assay [5]. For the same compound, the Percent Effect in [6] is 3.17%; in the assay listed under Homo sapiens, -3.68%; in [7], -1.04%; in assay [8], 8.64%; in [9], 4.14%.
`COc1ccc(-n2ccc(C(=O)N3CCN(C)CC3C)n2)cc1` (stereo unspecified): the Percent Effect in assay [1] was -5.91%; in assay [2], 10.4%; in assay [3] it was 5.54%; in [4] it was 7.32%; in the assay on Trypanosoma cruzi it was 0.374%; in assay [5], -0.712%. Also, the Percent Effect was -0.676% in [6]; 3.45% in the assay listed under Homo sapiens; 8.74% in assay [7]; 14.6% in assay [8]; -5.54% in assay [9].
